# The campaign covered roughly 5,500 compounds. About 2,000 (36%) were called active. Roughly 18% stayed inconclusive and do not appear here. The list shows a part of the results. Values without a mark were called inactive. No stated cut-off is given here; in the data, active means normalized growth mostly below about 0.91 (no sharp cut-off); inconclusive means no clear call, values can overlap the other calls; inactive means mostly above about 0.92.
# Test: chemical genetic growth profiling, strain panel (AID 1159580);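 further: tested at 20 µM; growth read once vehicle control cultures reached saturation at 30 °C; 1 = growth at the plate median or of vehicle wells; lower values mean less growth of the strain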
# Settings: growth OD
smiles,measurement,setting,value
CCOc1ccc(Cc2nccc3cc(OCC)c(OCC)cc23)cc1OCC,normalized growth,"S. cerevisiae deletion strains, locus YJR075W, strain HOC1, active compounds read low",0.92
same,normalized growth,"S. cerevisiae deletion strains, locus YKL009W, strain mrt4, active compounds read low",0.969
same,normalized growth,"S. cerevisiae deletion strains, locus YKL068W, active compounds read low",0.986
same,normalized growth,"S. cerevisiae deletion strains, locus YKL085W, strain MDH1 (second series), active compounds read low",0.985
same,normalized growth,"S. cerevisiae deletion strains, locus YKL085W, strain MDH1, active compounds read low",0.985
same,normalized growth,"S. cerevisiae deletion strains, locus YKL160W, strain elf1, active compounds read low",0.98
same,normalized growth,"S. cerevisiae deletion strains, locus YKL190W, strain CNB1, active compounds read low",0.98
same,normalized growth,"S. cerevisiae deletion strains, locus YKR001C, strain vps1, active compounds read low",0.88 (active)
same,normalized growth,"S. cerevisiae deletion strains, locus YKR026C, strain gcn3, active compounds read low",0.975
same,normalized growth,"S. cerevisiae deletion strains, locus YKR091W, strain srl3, active compounds read low",0.979
same,normalized growth,"S. cerevisiae deletion strains, locus YLL001W, strain dnm1, active compounds read low",0.96
same,normalized growth,"S. cerevisiae deletion strains, locus YLL026W, active compounds read low",0.984
same,normalized growth,"S. cerevisiae deletion strains, locus YLL041C, strain sdh2, active compounds read low",0.975
same,normalized growth,"S. cerevisiae deletion strains, locus YLR027C, strain aat2, active compounds read low",0.97
same,normalized growth,"S. cerevisiae deletion strains, locus YLR039C, strain RIC1, active compounds read low",0.878
same,normalized growth,"S. cerevisiae deletion strains, locus YLR058C, strain SHM2, active compounds read low",0.949
same,normalized growth,"S. cerevisiae deletion strains, locus YLR102C, strain apc9, active compounds read low",0.978
same,normalized growth,"S. cerevisiae deletion strains, locus YLR113W, strain HOG1, active compounds read low",1.02
same,normalized growth,"S. cerevisiae deletion strains, locus YLR221C, strain rsa3, active compounds read low",0.982
same,normalized growth,"S. cerevisiae deletion strains, locus YLR258W, strain gsy2, active compounds read low",0.968
same,normalized growth,"S. cerevisiae deletion strains, locus YLR262C, strain YPT6 (second series), active compounds read low",0.871
same,normalized growth,"S. cerevisiae deletion strains, locus YLR262C, strain YPT6, active compounds read low",0.861
same,normalized growth,"S. cerevisiae deletion strains, locus YLR268W, strain sec22, active compounds read low",0.873 (active)
same,normalized growth,"S. cerevisiae deletion strains, locus YLR320W, strain mms22, active compounds read low",0.949
same,normalized growth,"S. cerevisiae deletion strains, locus YLR330W, strain CHS5, active compounds read low",0.979
same,normalized growth,"S. cerevisiae deletion strains, locus YLR342W, strain FKS1 (second series), active compounds read low",0.901
same,normalized growth,"S. cerevisiae deletion strains, locus YLR342W, strain FKS1, active compounds read low",0.963
same,normalized growth,"S. cerevisiae deletion strains, locus YLR357W, strain rsc2, active compounds read low",0.899
same,normalized growth,"S. cerevisiae deletion strains, locus YLR370C, strain arc18, active compounds read low",0.977
same,normalized growth,"S. cerevisiae deletion strains, locus YLR371W, strain rom2, active compounds read low",0.966
same,normalized growth,"S. cerevisiae deletion strains, locus YLR384C, strain iki3, active compounds read low",0.989
same,normalized growth,"S. cerevisiae deletion strains, locus YLR418C, strain cdc73, active compounds read low",0.772 (active)
same,normalized growth,"S. cerevisiae deletion strains, locus YML016C, strain PPZ1, active compounds read low",0.973
same,normalized growth,"S. cerevisiae deletion strains, locus YML032C, strain rad52, active compounds read low",0.943
same,normalized growth,"S. cerevisiae deletion strains, locus YML120C, strain ndi1, active compounds read low",0.965
same,normalized growth,"S. cerevisiae deletion strains, locus YML124C, strain tub3, active compounds read low",0.979
same,normalized growth,"S. cerevisiae deletion strains, locus YMR058W, strain fet3, active compounds read low",0.967
same,normalized growth,"S. cerevisiae deletion strains, locus YMR078C, strain ctf18, active compounds read low",0.957
same,normalized growth,"S. cerevisiae deletion strains, locus YMR125W, strain sto1, active compounds read low",1.01
same,normalized growth,"S. cerevisiae deletion strains, locus YMR129W, active compounds read low",0.984
same,normalized growth,"S. cerevisiae deletion strains, locus YMR205C, strain PFK2, active compounds read low",0.938
same,normalized growth,"S. cerevisiae deletion strains, locus YMR223W, strain ubp8, active compounds read low",0.971
same,normalized growth,"S. cerevisiae deletion strains, locus YMR231W, strain pep5, active compounds read low",0.979
same,normalized growth,"S. cerevisiae deletion strains, locus YMR307W, strain GAS1, active compounds read low",0.769
same,normalized growth,"S. cerevisiae deletion strains, locus YNL067W, strain RPL9B, active compounds read low",0.935
same,normalized growth,"S. cerevisiae deletion strains, locus YNL071W, strain lat1, active compounds read low",0.985
same,normalized growth,"S. cerevisiae deletion strains, locus YNL128W, strain TEP1, active compounds read low",0.967
same,normalized growth,"S. cerevisiae deletion strains, locus YNL153C, strain GIM3, active compounds read low",0.961
same,normalized growth,"S. cerevisiae deletion strains, locus YNL183C, strain NPR1, active compounds read low",0.899
same,normalized growth,"S. cerevisiae deletion strains, locus YNL209W, strain ssb2, active compounds read low",0.98
same,normalized growth,"S. cerevisiae deletion strains, locus YNL233W, strain BNI4, active compounds read low",0.917
same,normalized growth,"S. cerevisiae deletion strains, locus YNL248C, strain rpa49, active compounds read low",0.942
same,normalized growth,"S. cerevisiae deletion strains, locus YNL250W, strain rad50, active compounds read low",0.98
same,normalized growth,"S. cerevisiae deletion strains, locus YNL271C, strain bni1, active compounds read low",0.979
same,normalized growth,"S. cerevisiae deletion strains, locus YNL298W, strain CLA4, active compounds read low",0.993
same,normalized growth,"S. cerevisiae deletion strains, locus YNL307C, strain MCK1, active compounds read low",0.875 (active)
same,normalized growth,"S. cerevisiae deletion strains, locus YNL322C, strain KRE1 (second series), active compounds read low",0.982
same,normalized growth,"S. cerevisiae deletion strains, locus YNL322C, strain KRE1, active compounds read low",0.986
same,normalized growth,"S. cerevisiae deletion strains, locus YNR049C, strain mso1, active compounds read low",0.965
same,normalized growth,"S. cerevisiae deletion strains, locus YNR052C, strain pop2, active compounds read low",0.974
same,normalized growth,"S. cerevisiae deletion strains, locus YOL006C, strain TOP1, active compounds read low",0.771
same,normalized growth,"S. cerevisiae deletion strains, locus YOL012C, strain htz1",1.53
same,normalized growth,"S. cerevisiae deletion strains, locus YOL147C, strain pex11, active compounds read low",0.969
same,normalized growth,"S. cerevisiae deletion strains, locus YOR001W, strain rrp6, active compounds read low",0.966
same,normalized growth,"S. cerevisiae deletion strains, locus YOR061W, strain CKA2, active compounds read low",0.978
same,normalized growth,"S. cerevisiae deletion strains, locus YOR069W, strain VPS5, active compounds read low",0.98
same,normalized growth,"S. cerevisiae deletion strains, locus YOR070C, strain gyp1, active compounds read low",0.976
same,normalized growth,"S. cerevisiae deletion strains, locus YOR080W, strain dia2, active compounds read low",0.977
same,normalized growth,"S. cerevisiae deletion strains, locus YOR083W, strain WHI5, active compounds read low",0.95
same,normalized growth,"S. cerevisiae deletion strains, locus YOR106W, strain vam3, active compounds read low",0.928
same,normalized growth,"S. cerevisiae deletion strains, locus YOR136W, strain idh2, active compounds read low",0.974
same,normalized growth,"S. cerevisiae deletion strains, locus YOR144C, strain elg1, active compounds read low",0.974
same,normalized growth,"S. cerevisiae deletion strains, locus YOR184W, strain ser1, active compounds read low",0.899
same,normalized growth,"S. cerevisiae deletion strains, locus YOR231W, strain MKK1, active compounds read low",0.978
same,normalized growth,"S. cerevisiae deletion strains, locus YOR265W, strain rbl2, active compounds read low",0.993
same,normalized growth,"S. cerevisiae deletion strains, locus YOR270C, strain vph1, active compounds read low",0.849
same,normalized growth,"S. cerevisiae deletion strains, locus YOR290C, strain snf2, active compounds read low",0.974
same,normalized growth,"S. cerevisiae deletion strains, locus YOR316C, strain cot1, active compounds read low",0.967
same,normalized growth,"S. cerevisiae deletion strains, locus YPL051W, strain arl3, active compounds read low",0.948
same,normalized growth,"S. cerevisiae deletion strains, locus YPL055C, strain LGE1, active compounds read low",0.906
same,normalized growth,"S. cerevisiae deletion strains, locus YPL078C, strain atp4, active compounds read low",0.962
same,normalized growth,"S. cerevisiae deletion strains, locus YPL106C, strain sse1, active compounds read low",0.999
same,normalized growth,"S. cerevisiae deletion strains, locus YPL240C, strain hsp82, active compounds read low",0.991
same,normalized growth,"S. cerevisiae deletion strains, locus YPL241C, strain CIN2, active compounds read low",0.984
same,normalized growth,"S. cerevisiae deletion strains, locus YPL256C, strain CLN2, active compounds read low",0.963
same,normalized growth,"S. cerevisiae deletion strains, locus YPR119W, strain clb2, active compounds read low",0.964
same,normalized growth,"S. cerevisiae deletion strains, locus YPR141C, strain kar3, active compounds read low",0.974
same,normalized growth,"S. cerevisiae deletion strains, locus YPR163C, strain tif3, active compounds read low",0.898 (active)
same,normalized growth,"S. cerevisiae deletion strains, locus YPR167C, strain met16, active compounds read low",0.97
same,normalized growth,"S. cerevisiae deletion strains, strain wtn01, active compounds read low",0.924
same,normalized growth,"S. cerevisiae strains, strain wild type, active compounds read low",0.961
